Values joined by “and” are separate entries in the source; they are usually repeats but may differ in a detail not shown here. Identical values can stand only once. This is part of a sample that, as a whole, favours compounds with a hit. Of some 83,000 tested, about 20% had one in any assay.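 Cells were grown in 96-well plates and exposed to the test compound at a single concentration for 48 hours; results are reported as percent growth, with values below 10 considered active.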 A structure can be active in one record and inactive in another. Active and inactive are the calls of the source.

The first assay has as its system RXF 393 renal. The assay can be described thus: NCI-60 one-dose screen, 48 h (100 = growth as untreated, 0 = no growth, -100 = all killed). The note with it: 10 µM unless noted.
As to `COc1ccc(/C(C#N)=C/c2ccccn2)cc1`, the growth is 99% (inactive) and 96.4% (inactive).
Same read-out and setting: under `O=C1OC2(c3ccccc31)c1ccc(O)c(O)c1Oc1c2ccc(O)c1O` stands 102% (inactive) and 120% (inactive); under `CC(=O)Nc1cccc2c1CCCC2`, 101% (inactive).
On the same count and under the same terms, under `CN(C)c1ccc2nc3ccc(N)cc3[n+](-c3ccccc3)c2c1` stands 65.6% (inactive) and 73.1% (inactive); under `CCN(CC)CCOc1ccc(/C=N/Nc2nc3c([nH]2)c(=O)n(C)c(=O)n3C)cc1`, 114% (inactive) and 122% (inactive).
Turning to `O=C1CCN(Cc2ccccc2)C(=S)N1`, the growth is 122% (inactive) and 121% (inactive).
As to `CC(C)Cc1ccc(C(C)C(=O)NCc2ccc(Cn3c(=O)sn(CCCI)c3=O)cc2)cc1` (configuration not stated), the growth is -94.8% (active).
On the same count and under the same terms, then `CCc1c(CC(=O)O)c2cc(C)ccc2n1Cc1ccc(Cl)cc1`, with 76.8% (inactive); and `CNC(=O)c1ccc(C)c(-n2c(C)cc(OCc3ccc(F)cc3F)c(Br)c2=O)c1`, with 87.7% (inactive).
The same measure, in the same setting: under `O=[N+]([O-])c1ccc(-n2[nH]nnc2=S)cc1` stands 166% (inactive); under `COC(=O)/C=C/c1cc(O)c2c(c1)C(C(=O)OC)C(c1ccc(O)c(O)c1)O2` (configuration not stated), 55.9% (inactive) and 30% (inactive); under `COC(=O)c1nc(N)nc(C(=O)OC)c1C(=O)c1ccc(OC)cc1`, 103% (inactive) and 9.98% (active).
The same measure, in the same setting: under `COc1cc2c(c(OC)c1OC)-c1ccc(OC)c(=O)cc1[C@@H](NC(C)=O)CC2` stands 34% (inactive) and 33.7% (inactive) and 15.3% (inactive).
For `CN1CCN(c2ccc3nc(-c4c(N)c5c(F)cccc5[nH]c4=O)[nH]c3c2)CC1`, the growth is -1.36% (active) and 26.3% (inactive).
Still for that read-out and setting: then `NC(=S)NN=C1CCC(C2CCCCC2)CC1` (configuration not stated), with 92.3% (inactive) and 92.9% (inactive).
The same measure, in the same setting: under `c1ccc2cc(C[n+]3ccn(Cc4ccc5ccccc5n4)c3)ccc2c1` stands 23.5% (inactive) and 45.4% (inactive).
Same read-out and setting: then `CN(C)CCC(=O)c1ccc(Cl)cc1`, with 110% (inactive) and 121% (inactive); and `Fc1ccccc1Nc1n[nH]c(=S)s1`, with 116% (inactive).
Turning to `CCOc1ccc2cc(-c3nn(CC4CCN(C)CC4)c4ncnc(N)c34)ccc2c1`, the growth is 46.8% (inactive) and -5.36% (active).
As for `CC[N+](CC)(CC(=O)Nc1c(C)cccc1C)Cc1ccccc1`, the growth is 92.8% (inactive) and 106% (inactive).
For `CC1=CCC2CC1C2(C)C` (configuration not stated), the growth is 102% (inactive) and 71% (inactive).
Same read-out and setting: under `CC1(C)[C@@H](OC(=O)CCC(=O)O)CC[C@]2(C)[C@H]3C(=O)C=C4[C@@H]5C[C@@](C)(C(=O)O)CC[C@]5(C)CC[C@@]4(C)[C@]3(C)CC[C@@H]12` stands 125% (inactive) and -88.8% (active).
Regarding `CCC(O)c1ccccc1` (configuration not stated), the growth was 8.94% (active) and 98.9% (inactive).
The same measure, in the same setting: under `CN(Cc1ccccc1)Cc1ccccc1` stands 104% (inactive); under `COc1ccc(-c2ncnc3c2ncn3C/C=C/CCl)cc1`, 7.94% (active) and 42.6% (inactive).
With `NS(=O)(=O)c1cc2c(cc1Cl)NC(C(Cl)Cl)NS2(=O)=O` (configuration not stated), the growth was 112% (inactive) and 128% (inactive).
In the case of `O=Nc1ccc(O)cc1`, the growth is 99.3% (inactive) and 112% (inactive).
Same read-out and setting: then `COc1ccc2c(=O)cc(-c3ccccc3)[nH]c2c1`, with 7.41% (active).
Still for that read-out and setting: under `O=CC(O)C(O)C(O)CO` (configuration not stated) stands 104% (inactive).
Still for that read-out and setting: under `CN(C)c1ccc(/C=C(\C#N)c2ccccc2)cc1` stands -6.38% (active) and -3.64% (active).
Consider `OCCN1CCN(CCO)CC1`, for which the growth is 114% (inactive) and 95.6% (inactive) and 120% (inactive).
Still for that read-out and setting: then `CC1=C[C@H]2c3c(c(O)c(O)c4oc5cc(O)cc(O)c5c(=O)c34)[C@H](c3cc(O)c(O)c4oc5cc(O)cc(O)c5c(=O)c34)[C@H]2C(C)(C)C1`, with -4.11% (active).
As for `CCOc1ccc2c(S(=O)(=O)O)cccc2c1[N+](=O)[O-]`, the growth was 114% (inactive) and 100% (inactive).
Still for that read-out and setting: then `Nc1ccccc1Nc1ccccc1`, with 122% (inactive) and 129% (inactive); and `Oc1ccccc1C=NCC1CCC(CN=Cc2ccccc2O)CC1` (configuration not stated), with 76.4% (inactive); and `Clc1ccc(NC(Nc2ccc(Cl)cc2)C(Cl)(Cl)Cl)cc1`, with 111% (inactive) and 113% (inactive).

The next assay deals with SF-268 CNS. The assay is described as above. The note with it: 10 µM unless noted.
With `COc1ccc(/C(C#N)=C/c2ccccn2)cc1`, the growth is 99.1% (inactive) and 122% (inactive).
Still for that read-out and setting: under `O=C1OC2(c3ccccc31)c1ccc(O)c(O)c1Oc1c2ccc(O)c1O` stands 108% (inactive) and 114% (inactive); under `CC(=O)Nc1cccc2c1CCCC2`, 95.6% (inactive) and 103% (inactive).
On the same count and under the same terms, under `CN(C)c1ccc2nc3ccc(N)cc3[n+](-c3ccccc3)c2c1` stands 30.3% (inactive) and 7.92% (active); under `CCN(CC)CCOc1ccc(/C=N/Nc2nc3c([nH]2)c(=O)n(C)c(=O)n3C)cc1`, 111% (inactive) and 102% (inactive).
Still for that read-out and setting: under `O=C1CCN(Cc2ccccc2)C(=S)N1` stands 111% (inactive) and 99.5% (inactive); under `CC(C)Cc1ccc(C(C)C(=O)NCc2ccc(Cn3c(=O)sn(CCCI)c3=O)cc2)cc1` (configuration not stated), 91% (inactive) and -64.5% (active).
For `CCc1c(CC(=O)O)c2cc(C)ccc2n1Cc1ccc(Cl)cc1`, the growth is 96.3% (inactive) and 99.4% (inactive).
Turning to `CNC(=O)c1ccc(C)c(-n2c(C)cc(OCc3ccc(F)cc3F)c(Br)c2=O)c1`, the growth is 81.6% (inactive) and 84.2% (inactive).
The same measure, in the same setting: then `O=[N+]([O-])c1ccc(-n2[nH]nnc2=S)cc1`, with 98.3% (inactive); and `COC(=O)/C=C/c1cc(O)c2c(c1)C(C(=O)OC)C(c1ccc(O)c(O)c1)O2` (configuration not stated), with 34.1% (inactive) and 28.5% (inactive).
For `COC(=O)c1nc(N)nc(C(=O)OC)c1C(=O)c1ccc(OC)cc1`, the growth was 97.9% (inactive) and 92.8% (inactive).
As for `COc1cc2c(c(OC)c1OC)-c1ccc(OC)c(=O)cc1[C@@H](NC(C)=O)CC2`, the growth was 33.5% (inactive) and 27.5% (inactive) and 35.1% (inactive).
`CN1CCN(c2ccc3nc(-c4c(N)c5c(F)cccc5[nH]c4=O)[nH]c3c2)CC1`: the growth is 44.7% (inactive) and 48.9% (inactive).
As to `NC(=S)NN=C1CCC(C2CCCCC2)CC1` (configuration not stated), the growth was 89.9% (inactive) and 102% (inactive).
Take `c1ccc2cc(C[n+]3ccn(Cc4ccc5ccccc5n4)c3)ccc2c1`: the growth is 11.9% (inactive) and 41.2% (inactive).
On the same count and under the same terms, under `CN(C)CCC(=O)c1ccc(Cl)cc1` stands 105% (inactive) and 107% (inactive); under `Fc1ccccc1Nc1n[nH]c(=S)s1`, 91.5% (inactive).
Still for that read-out and setting: then `CCOc1ccc2cc(-c3nn(CC4CCN(C)CC4)c4ncnc(N)c34)ccc2c1`, with 90% (inactive) and 48.6% (inactive); and `CC[N+](CC)(CC(=O)Nc1c(C)cccc1C)Cc1ccccc1`, with 91.9% (inactive) and 104% (inactive); and `CC1=CCC2CC1C2(C)C` (configuration not stated), with 115% (inactive) and 94.1% (inactive).
On the same count and under the same terms, under `CC1(C)[C@@H](OC(=O)CCC(=O)O)CC[C@]2(C)[C@H]3C(=O)C=C4[C@@H]5C[C@@](C)(C(=O)O)CC[C@]5(C)CC[C@@]4(C)[C@]3(C)CC[C@@H]12` stands 96.1% (inactive) and -27% (active); under `CCC(O)c1ccccc1` (configuration not stated), 113% (inactive); under `CN(Cc1ccccc1)Cc1ccccc1`, 97.1% (inactive).
With `COc1ccc(-c2ncnc3c2ncn3C/C=C/CCl)cc1`, the growth was 87.7% (inactive) and 86.8% (inactive).
The same measure, in the same setting: then `NS(=O)(=O)c1cc2c(cc1Cl)NC(C(Cl)Cl)NS2(=O)=O` (configuration not stated), with 107% (inactive) and 104% (inactive); and `O=Nc1ccc(O)cc1`, with 88.7% (inactive) and 93.4% (inactive); and `COc1ccc2c(=O)cc(-c3ccccc3)[nH]c2c1`, with 45.3% (inactive) and 43.1% (inactive).
Regarding `O=CC(O)C(O)C(O)CO` (configuration not stated), the growth is 107% (inactive) and 100% (inactive).
Still for that read-out and setting: under `CN(C)c1ccc(/C=C(\C#N)c2ccccc2)cc1` stands 43.5% (inactive) and 61.1% (inactive) and 56% (inactive); under `OCCN1CCN(CCO)CC1`, 107% (inactive) and 101% (inactive) and 105% (inactive); under `CC1=C[C@H]2c3c(c(O)c(O)c4oc5cc(O)cc(O)c5c(=O)c34)[C@H](c3cc(O)c(O)c4oc5cc(O)cc(O)c5c(=O)c34)[C@H]2C(C)(C)C1`, 10.3% (inactive) and -12.3% (active).
As to `CCOc1ccc2c(S(=O)(=O)O)cccc2c1[N+](=O)[O-]`, the growth is 99.1% (inactive) and 96.2% (inactive).
Still for that read-out and setting: under `Nc1ccccc1Nc1ccccc1` stands 90.4% (inactive) and 77.8% (inactive).
Still for that read-out and setting: under `Oc1ccccc1C=NCC1CCC(CN=Cc2ccccc2O)CC1` (configuration not stated) stands 93.9% (inactive); under `Clc1ccc(NC(Nc2ccc(Cl)cc2)C(Cl)(Cl)Cl)cc1`, 87.7% (inactive) and 90.5% (inactive).
